Measured values published in the supplement of paper PMC12282887.
± gives the standard deviation of the averaged measurements.

System: E. coli BW25113 marRABp lux reporter
Assay: promoter activity interaction Z-score (Lux/OD deviation from empty-vector control); higher = stronger promoter induction by the compound
Procedure: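 E. coli BW25113 (wild type or ΔmarA/ΔsoxS/Δrob) carrying pTU175 luxCDABE promoter reporters was grown in LB in 384-well plates at 37°C with each of 94 compounds at 4 two-fold concentrations, in biological duplicates. Luminescence and OD600 were read every 30 min for 12 h and integrated as AUC over 8 h (0-8 h WT, 1-9 h mutants). Lux AUC was divided by OD AUC; the interaction score is the residual of a Huber robust fit of each promoter against the empty-vector control, then Z-transformed per promoter.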

Structure (SMILES)	promoter activity interaction Z-score (0.26 µg/ml, genetic background: wild type)	promoter activity interaction Z-score (0.26 µg/ml, genetic background: ΔmarA)	promoter activity interaction Z-score (0.26 µg/ml, genetic background: Δrob)	promoter activity interaction Z-score (0.26 µg/ml, genetic background: ΔsoxS)	promoter activity interaction Z-score (0.52 µg/ml, genetic background: wild type)	promoter activity interaction Z-score (0.52 µg/ml, genetic background: ΔmarA)	promoter activity interaction Z-score (0.52 µg/ml, genetic background: Δrob)	promoter activity interaction Z-score (0.52 µg/ml, genetic background: ΔsoxS)	promoter activity interaction Z-score (1 µg/ml, genetic background: wild type)	promoter activity interaction Z-score (1 µg/ml, genetic background: ΔmarA)	promoter activity interaction Z-score (1 µg/ml, genetic background: Δrob)	promoter activity interaction Z-score (1 µg/ml, genetic background: ΔsoxS)	promoter activity interaction Z-score (2.1 µg/ml, genetic background: wild type)	promoter activity interaction Z-score (2.1 µg/ml, genetic background: ΔmarA)	promoter activity interaction Z-score (2.1 µg/ml, genetic background: Δrob)	promoter activity interaction Z-score (2.1 µg/ml, genetic background: ΔsoxS)	promoter activity interaction Z-score (21 µg/ml, genetic background: wild type)	promoter activity interaction Z-score (21 µg/ml, genetic background: ΔmarA)	promoter activity interaction Z-score (21 µg/ml, genetic background: Δrob)	promoter activity interaction Z-score (21 µg/ml, genetic background: ΔsoxS)	promoter activity interaction Z-score (42 µg/ml, genetic background: wild type)	promoter activity interaction Z-score (42 µg/ml, genetic background: ΔmarA)	promoter activity interaction Z-score (42 µg/ml, genetic background: Δrob)	promoter activity interaction Z-score (42 µg/ml, genetic background: ΔsoxS)	promoter activity interaction Z-score (84.1 µg/ml, genetic background: wild type)	promoter activity interaction Z-score (84.1 µg/ml, genetic background: ΔmarA)	promoter activity interaction Z-score (84.1 µg/ml, genetic background: Δrob)	promoter activity interaction Z-score (84.1 µg/ml, genetic background: ΔsoxS)	promoter activity interaction Z-score (168.2 µg/ml, genetic background: wild type)	promoter activity interaction Z-score (168.2 µg/ml, genetic background: ΔmarA)	promoter activity interaction Z-score (168.2 µg/ml, genetic background: Δrob)	promoter activity interaction Z-score (168.2 µg/ml, genetic background: ΔsoxS)
CCC[C@@H]1C[C@@H](C(=O)N[C@@H]([C@H]2O[C@H](SC)[C@H](O)[C@@H](O)[C@H]2O)[C@H](C)Cl)N(C)C1 [Clindamycin]	0.333 ± 0.029	0.0595 ± 0.25	0.168 ± 0.043	0.145 ± 0.068	-0.369 ± 0.4	0.0444 ± 0.093	0.0402 ± 0.096	0.279 ± 0.051	0.363 ± 0.56	-0.225 ± 0.051	0.279 ± 0.32	0.414 ± 0.023	0.13 ± 0.11	-0.108 ± 0.33	0.449 ± 0.032	0.869 ± 0.17																
COc1ccc2cc3[n+](cc2c1OC)CCc1cc2c(cc1-3)OCO2 [Berberine]																	-0.142 ± 0.16	-0.0869 ± 0.24	-0.003 ± 0.15	0.0721 ± 0.0037	-0.183 ± 0.049	-0.0953 ± 0.12	-0.278 ± 0.1	-0.0367 ± 0.026	-0.286 ± 0.35	0.056 ± 0.18	-0.324 ± 0.01	-0.135 ± 0.015	-0.373 ± 0.17	-0.165 ± 0.027	-0.287 ± 0.045	-0.015 ± 0.094
